# Source: PubChem (National Center for Advancing Translational Sciences (NCATS))
# ClpP mod – qHTS Assay for Activators of ClpP; purified B. subtilis ClpP, FRET peptide cleavage, 20 min; 1.9% of 340,000 active; Potency, µM (highest dose often 57.5 µM), for the others: top-dose activity change, negative = active; ATP-dependent Clp protease proteolytic subunit (Bacillus subtilis (strain 168)), P80244; active = well fitted falling curve with a large enough effect; inconclusive = small, poorly fitted or top-dose-only effect; inactive = no such curve, though single readings can be large or run the other way; also: potency is read from the fitted curve at half-maximal effect; the source files actives as falling curves though it sought activators and does not explain the sign; nearly all actives have a fitted effect of over 65% in size
# Target sequence (P80244 whole entry, looked up): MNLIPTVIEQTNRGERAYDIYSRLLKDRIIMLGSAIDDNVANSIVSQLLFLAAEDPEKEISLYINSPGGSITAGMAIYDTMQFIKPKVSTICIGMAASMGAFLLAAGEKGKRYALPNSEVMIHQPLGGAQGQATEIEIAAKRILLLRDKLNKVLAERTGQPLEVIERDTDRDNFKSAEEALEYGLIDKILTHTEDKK
#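 Buffer: 100 mM Tris/HCl pH8, 100 mM KCl, 0.05% low protease BSA, 2.5% glycerol, 0.01% Tween-20. ClpP 10 microg/mL final; 20 min RT; delta FRET normalized to ADEP and DMSO controls.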
# TDP1 cell noCPT – qHTS for Inhibitors of human tyrosyl-DNA phosphodiesterase 1 (TDP1): qHTS in cells in absence of CPT | DT40 Tdp1-/- hTDP1 cells, no CPT, ATP luminescence, 48 h | Potency, µM (top dose mostly 46.2 µM), without a hit: at the highest dose activity change, negative = growth inhibition, actives largely listed as inhibitors | 15% of 420,000 active | AID 686978, 2013; also: potency is read from the fitted curve at half-maximal effect; % is scaled to controls: 0 for no effect and ±100 for the full control effect; nearly all actives have a fitted effect of over 55% in size
#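 Seeded 400 DT40-hTDP1 cells/well (vehicle DMSO, no 20 nM CPT); pinned compounds; ≥48 hr at 37 °C; CellTiter-Glo luminescence as viability measure.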
# DT40 TDP1 CPT – DT40-hTDP1 cell growth loss with CPT; chicken DT40 Tdp1-/-;hTDP1 cells + 20 nM CPT, ATP luminescence, 48 h; Potency, µM (doses to about 46.2 µM), for the others: at the top dose activity change, negative = growth inhibition, most hits filed as inhibitors; 12% of 420,000 active; AID 686979; also: potency is read from the fitted curve at half-maximal effect; % is scaled to controls: 0 for no effect and ±100 for the full control effect; nearly all actives have a fitted effect of over 55% in size
#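 Chicken DT40 Tdp1-/- cells complemented with human TDP1, 400 cells/well, exposed to compounds plus 20 nM camptothecin for at least 48 h at 37 C; viability read as ATP content by CellTiter-Glo luminescence.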
# IL-1B inflam inh – inflammasome signaling inhibition, IL-1 beta readout. THP-1 LPS/ATP IL-1B secretion, AlphaLISA, 16 h; stronger effect = lower value. activity change, % at 57.5 µM. 4.7% of 360,000 active. AID 743279; in the data active = activity change below about -50%; inconclusive = mostly about -30% to -49%; also: % is scaled to controls: 0 for no effect and ±100 for the full control effect
#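 Secreted IL-1B measured by AlphaLISA bead assay after 16 h compound exposure of THP-1 cells; compounds (final up to 57.5 uM) added 1 h before LPS (250 ng/mL) and ATP (1.25 mM) stimulation; lower signal means less secretion.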
# D3 antag – blocks the human D3 dopamine receptor | P35462 | D3R cells, DiscoveRx beta-arrestin luminescence, antagonist mode; stronger effect = lower value | max response, negative = inhibition, % | 2.5% of 360,000 active; in the data active = max response below about -50%; inconclusive = no clear call, values can overlap the other calls; also: % is scaled to controls: 0 for no effect and ±100 for the full control effect
# Target sequence (P35462 whole entry, looked up): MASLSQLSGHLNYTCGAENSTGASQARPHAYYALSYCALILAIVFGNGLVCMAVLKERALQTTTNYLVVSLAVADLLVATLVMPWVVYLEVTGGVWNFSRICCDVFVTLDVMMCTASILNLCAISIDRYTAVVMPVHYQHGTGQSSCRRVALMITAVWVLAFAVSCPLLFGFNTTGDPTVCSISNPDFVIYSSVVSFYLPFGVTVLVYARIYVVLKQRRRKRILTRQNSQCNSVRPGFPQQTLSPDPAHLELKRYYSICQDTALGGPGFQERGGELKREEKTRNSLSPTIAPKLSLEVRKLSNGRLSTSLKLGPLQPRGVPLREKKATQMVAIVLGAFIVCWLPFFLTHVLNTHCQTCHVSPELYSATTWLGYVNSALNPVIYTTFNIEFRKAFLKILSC
#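 Cells expressing the human receptor were seeded at 1500 cells/well, incubated overnight at 37 degrees C in 5% CO2, then exposed to library compounds with dopamine controls for 90 minutes at 37 degrees C before luminescent detection.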
# D3 ag – activates the human D3 dopamine receptor | P35462 | AID 652048 | max activation, % | 0.58% of 410,000 active | D3R DiscoveRx beta-arrestin cells, luminescence, 90 min; in the data active = max activation above about 30%; also: 0% is about no effect
#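 Cells at 1500/well, incubated overnight, then treated with pinned compounds (dopamine as control) for 90 min at 37 degrees C. DiscoveRx reagent added for 30 - 60 minutes at room temperature; luminescence read.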
# * = called active by the depositor; ? = inconclusive; / = no result shown; [ ] = remark or other dose. Shown are actives, neighbours in structure and some others; about 21% of the full set was active somewhere. Unless noted, calls follow the shape of the dose curve; as a rule, active = well fitted inhibition curve with a large enough effect; inconclusive = small, poorly fitted or top-dose-only effect; inactive = flat fitted curve, though single readings scatter.
SMILES,ClpP mod,TDP1 cell noCPT,DT40 TDP1 CPT,IL-1B inflam inh,D3 antag,D3 ag
C[C@@H]1CN([C@@H](C)CO)C(=O)c2cc(NS(=O)(=O)c3cccs3)ccc2O[C@H]1CN(C)Cc1ccc(C(F)(F)F)cc1,-1.2%,25.9µM*,?,-63.3*,-12.8,-6.1
COC(=O)c1ccc(N2C(c3cc(OC)cc(OC)c3)=Cc3ccc(OC)cc3C2CC(=O)c2ccco2)cc1 (centres undefined),-14.0%,?,?,-8.4,25.4,4.0
Cc1ccc(-c2c3c(=O)n(C)c(=O)n(C)c3c3cnc4ccccc4n23)cc1,?,-14.1%,-14.0%,/,/,-4.0
CCOC(=O)c1scc(-c2ccccc2)c1S(=O)(=O)Nc1ccc(N(C)C)cc1,-3.3%,?,?,/,/,-7.6
CCCC[C@H]1COCCS(=O)(=O)N1Cc1cccc([N+](=O)[O-])c1,-0.2%,-10.8%,-14.1%,-5.4,-0.9,-0.5
CCOC(=O)c1c(Nc2cccc(O)c2)nnc(-c2ccccc2)c1-c1ccccc1,-0.6%,23.1µM*,?,/,/,10.6
COc1ccc(CCn2c(N)c(C#N)c3nc4ccccc4nc32)cc1OC,?,13µM*,20.6µM*,-8.9,-24.0,6.4
Cc1cc(C)c(C)c(OCCCOc2cccc3cccnc23)c1,-0.3%,2.8%,?,8.6,2.4,13.0
Cc1ccc(Cl)cc1NC(=O)C(NS(=O)(=O)c1cccc2nsnc12)c1ccccc1 (centres undefined),-4.0%,?,?,/,/,-5.9
c1ccc(Cc2c(C3CCCCC3)nc3c4ccccc4ccn23)cc1,?,11.6µM*,?,25.5,?,-11.0
CCCCSc1nc(SCC(=O)NCc2ccco2)c2c3c(sc2n1)COC(C)(CC)C3 (centres undefined),-0.6%,-5.9%,-1.1%,-5.3,25.7,-1.1
CCCNC(=O)c1cc(C2CCCN(S(=O)(=O)c3cccc4cccnc34)C2)on1 (centres undefined),1.0%,?,16.4µM*,22.8,-14.9,12.8
C=CC[C@H](CC(=O)OC(C)(C)C)C(=O)OC[C@@H]1CCCN1C(=O)[C@@H](CC=C)CC(=O)N[C@H](CO)Cc1ccccc1,-2.1%,?,16.4µM*,-0.8,0.1,5.6
CC(OC(=O)Cn1cnc2ccccc2c1=O)C(=O)NCc1ccccc1 (centres undefined),/,-10.5%,3.4%,-1.9,3.1,1.0
COc1ccc(/C=N/n2cnc3c([nH]c4ccc(C)cc43)c2=O)cc1CN1CCCC1,-3.0%,7.31µM*,5.17µM*,-102.1*,-7.6,1.1
Cc1c(C(=O)NCc2ccccn2)sc2nc(-c3ccc(F)cc3)cn12,-1.1%,?,?,-6.5,-13.4,-3.9
Fc1ccc2[nH]c(-c3cccs3)cc2c1,11.2µM*,-7.1%,-5.5%,/,/,1.8
CCOC(=O)C1CCCN(C(=O)c2ccc3c(=O)n(Cc4ccccc4OC)c(=S)[nH]c3c2)C1 (centres undefined),-4.3%,18.4µM*,?,23.9,0.1,-1.8
Cc1nn(-c2ccccc2)c(C)c1NC(=O)COC(=O)c1ccc(Cl)c(S(N)(=O)=O)c1,0.7%,-6.5%,-3.0%,2.9,?,7.4
CN(Cc1cn(Cc2ccccc2)nc1-c1ccc2c(c1)OCO2)Cc1nccn1C,/,?,?,?,9.4,1.7
CS(=O)(=O)N(Cc1ccccc1Cl)c1ccc(C(=O)N2CCCC2)cc1,/,-15.6%,-1.2%,12.0,-1.1,1.1
COc1ccc(-c2cc(C(F)(F)F)n3nc(C(=O)N4CCCCC4)cc3n2)cc1,-16.6%,23.1µM*,16.4µM*,-53.1*,30.2,15.2
O=c1c2ccccc2ncn1-c1ccc(Cl)c(Cl)c1,-2.9%,3.2%,-15.7%,2.2,-10.8,1.0
O=C(COc1ccc(Cl)cc1Cl)Nc1ccc(-c2ccc(N3CCOCC3)nn2)cc1,/,?,-9.4%,35.1,0.0,3.6
Cc1ccc(OCCNCc2ccccc2)c(C)c1,-0.4%,?,?,-7.5,-69.9*,-10.4
SMILES,ClpP mod,TDP1 cell noCPT,DT40 TDP1 CPT,IL-1B inflam inh,D3 antag,D3 ag
CCOC(=O)c1cc(-c2ccccc2)n(-c2cccc(C(=O)N(C)c3ccc(C)cc3)c2)c1C,0.0%,8.2µM*,-80.0%,/,/,-6.0
O=C(O)C1(Nc2ccc(Cl)cc2)CCCC1,/,3.9%,4.1%,10.7,5.0,9.4
C=CCn1c(SCC(=O)Nc2ccccc2F)nc2ccccc2c1=O,1.7%,-17.5%,-17.1%,0.0,2.9,6.6
COc1ccc(NC(=O)c2cc(-c3ccco3)nc3ccccc23)cc1,0.2%,?,-9.6%,10.9,8.5,-9.2
O=C(CSc1nnc2ccc(-c3ccc(F)cc3)nn12)N1CCOCC1,-0.1%,-3.3%,0.4%,-12.7,24.9,3.6
CC(C)(C)c1ccc(CSc2nc(N)cc(=O)[nH]2)cc1,-0.9%,18.4µM*,23.1µM*,-2.4,-6.4,9.6
COc1ccc(OC)c(NC(=O)c2cc3ccccc3o2)c1,-2.3%,-0.9%,-20.2%,-3.1,24.9,1.2
COc1cc2c(cc1OC)CN(CC(=O)Nc1ccccc1SC)CC2,/,23.1µM*,?,-29.4,-13.6,-11.0
Cc1ccc(-c2cn3cccnc3n2)cc1NC(=O)C(C)(C)Oc1ccc(Cl)cc1,4.8%,18.4µM*,?,/,/,-8.5
CCCCc1nnc(NC(=O)CN(C)S(=O)(=O)c2ccc(C)cc2)s1,1.0%,6.3%,0.4%,36.1,9.5,10.4
COc1cccc(NC(=O)/C(C#N)=C/c2c(C)n(Cc3ccc(Cl)cc3)c3ccccc23)c1,-1.3%,?,-22.9%,/,/,0.9
COc1ccc(N2CCN(C(=O)CCc3c(C)nc4cc(-c5ccc(OC)cc5OC)nn4c3C)CC2)cc1,?,16.4µM*,20.6µM*,/,/,-0.9
CSc1cccc(NC(=O)NNC(=O)C2CCN(S(=O)(=O)N(C)C)CC2)c1,-0.8%,17.4%,-5.8%,12.5,3.9,2.1
CCc1cc(Cn2nc(-c3ccccc3)cc2C(=O)NCc2cccs2)on1,-7.7%,?,16.4µM*,-72.6*,-2.0,-7.3
COc1ccccc1NC(=O)CSC1=Nc2ccccc2C2=NC(CCC(=O)NCc3cccs3)C(=O)N12 (centres undefined),0.0%,?,?,/,/,0.1
Nc1nc(CCl)nc(Nc2cccc3ccccc23)n1,3.4%,3.26µM*,?,-99.9*,6.6,3.1
CC1CN(C(=O)COC(=O)c2cncc(Br)c2)CC(C)O1 (centres undefined),-2.1%,14.2%,-5.3%,-1.3,-54.2*,1.3
